The supplement of paper PMC6763611

Tested on: Plasmodium falciparum NF54
Test: growth inhibition relative to untreated control; higher = more inhibition
Details: 72 h
Procedure, shortened: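 P. falciparum NF54 ring stages (1% hematocrit, 1% parasitemia, 100 μL/well in 96-well half-area dark plates) were exposed for 72 h at 37 °C to single 5 μM or 1 μM doses of Pathogen Box compounds. The medium was minimal RPMI or minimal RPMI plus chorismate end-products (2.2 μM folate, 7.3 μM pABA, 7.3 μM pHBA, 111 μM tyrosine, 90 μM phenylalanine, tryptophan). Growth inhibition was read by SYBR Green, normalised to untreated controls, with uninfected erythrocytes as background.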

[1] = 1 µM, MM + chorismate end-products (CM screening medium)
[2] = 5 µM, MM + chorismate end-products (CM screening medium)

SMILES: CCc1nn(C)c(C(=O)NCc2ccc(Oc3ccc(C)cc3)cc2)c1Cl
- growth inhibition [1]: < 0%
- growth inhibition (1 µM, minimal medium (MM)): 3.68%
- growth inhibition [2]: < 0%
- growth inhibition (5 µM, minimal medium (MM)): < 0%

SMILES: O=C1O[C@@H](COc2ccon2)CN1c1cc(F)c(C2=CCN(Cc3ccccc3)CC2)c(F)c1
- growth inhibition [1]: 13.6%
- growth inhibition (1 µM, minimal medium (MM)): < 0%
- growth inhibition [2]: 54.4%
- growth inhibition (5 µM, minimal medium (MM)): 28.6%

SMILES: CO/N=C(\C(=O)OC)c1ccccc1CO/N=C(\C)c1cccc(C(F)(F)F)c1
- growth inhibition [1]: 98%
- growth inhibition (1 µM, minimal medium (MM)): 96.6%
- growth inhibition [2]: 91.5%
- growth inhibition (5 µM, minimal medium (MM)): 91.8%

SMILES: O=C1O[C@@H](CO)CN1c1cc(F)c(C2=CCN(Cc3ccccc3)CC2)c(F)c1
- growth inhibition [1]: 19.3%
- growth inhibition (1 µM, minimal medium (MM)): 23.4%
- growth inhibition [2]: 45%
- growth inhibition (5 µM, minimal medium (MM)): 49.9%

SMILES: CC1(C)OB(O)c2ccc(C3=NOC(c4cc(Cl)c(F)c(Cl)c4)(C(F)(F)F)C3)cc21 (centres undefined)
- growth inhibition [1]: 53.3%
- growth inhibition (1 µM, minimal medium (MM)): 48.1%
- growth inhibition [2]: 53.9%
- growth inhibition (5 µM, minimal medium (MM)): 11.9%

SMILES: CC1COC(Cn2cncn2)(c2ccc(Oc3ccc(Cl)cc3)cc2Cl)O1 (centres undefined)
- growth inhibition [1]: 22%
- growth inhibition (1 µM, minimal medium (MM)): 38.1%
- growth inhibition [2]: 67.8%
- growth inhibition (5 µM, minimal medium (MM)): 33.6%

SMILES: Cc1nn(C)c(C)c1NS(=O)(=O)c1c(Cl)cc(-c2ccnc(N3CCNCC3)c2)cc1Cl
- growth inhibition [1]: 55.7%
- growth inhibition (1 µM, minimal medium (MM)): 79.5%
- growth inhibition [2]: 84.1%
- growth inhibition (5 µM, minimal medium (MM)): 89.6%

SMILES: Cc1cccc(C(=O)Nc2ccnc(N(C)C3CCN(CC(C)C)CC3)c2)c1
- growth inhibition [1]: > 100%
- growth inhibition (1 µM, minimal medium (MM)): 61.7%
- growth inhibition [2]: 94.8%
- growth inhibition (5 µM, minimal medium (MM)): 92.4%

SMILES: CO[C@@H]1CN(c2ccc(C#CC3(O)CN4CCC3CC4)c(Cc3ccccc3)n2)C[C@H]1O (some centres undefined)
- growth inhibition [1]: 33.3%
- growth inhibition (1 µM, minimal medium (MM)): < 0%
- growth inhibition [2]: 42.8%
- growth inhibition (5 µM, minimal medium (MM)): 9.06%

SMILES: Nc1c2c(nc3sc4c(c13)CCCC4)CCCC2
- growth inhibition [1]: 2.72%
- growth inhibition (1 µM, minimal medium (MM)): 13.8%
- growth inhibition [2]: 52.3%
- growth inhibition (5 µM, minimal medium (MM)): 13.1%

SMILES: Cc1cc(C2=NOC(c3cc(Cl)c(F)c(Cl)c3)(C(F)(F)F)C2)ccc1C(=O)NCc1ccc2c(c1)C(C)(C)OB2O (centres undefined)
- growth inhibition [1]: 19.4%
- growth inhibition (1 µM, minimal medium (MM)): < 0%
- growth inhibition [2]: 40.8%
- growth inhibition (5 µM, minimal medium (MM)): 10.9%
